# Results reported in the supplement of paper PMC8975748.
# Structures can show the parent of a compound that is named as a salt. ± gives the standard deviation of the averaged measurements.
# Test system: Saccharomyces cerevisiae BY4741 SeMeCo community
# Assay: mean cell size (pixel area) (pixels); higher = larger cells
# Conditions: 10 µM; 24 h; SM minimal medium
# Summary of the method: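 A Saccharomyces cerevisiae BY4741 community carrying four plasmids, each with a fluorescent marker and each complementing one auxotrophy, was exposed for 24 h to drug at a final 10 µM in SM medium in acoustically predosed 384-well plates. The overnight preculture (OD600 = 1.0) was diluted to OD600 = 0.3 before 70 µl was added per well. Cells were then fixed with paraformaldehyde, imaged by automated confocal microscopy and analysed in Harmony to derive mean cell pixel area per well, averaged over 3 replicates. Same SeMeCo high-content imaging drug screen: Selleck FDA-approved drugs at 10 µM, 24 h in SM medium, 384-well plates, 3 replicates.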
row,Compound,mean cell size
1,O=C(Cn1cnnn1)N[C@@H]1C(=O)N2C(C(=O)O)=C(CSc3nncs3)CS[C@H]12 [Ceftezole],12 ± 0.2
2,O=C(NCCN1CCOCC1)c1ccc(Cl)cc1,12.4 ± 0.22
3,C=C[C@]1(C)C[C@@H](OC(=O)CSC(C)(C)CNC(=O)[C@H](N)C(C)C)[C@]2(C)[C@H](C)CC[C@]3(CCC(=O)[C@H]32)[C@@H](C)[C@@H]1O [Valnemulin HCl],12.3 ± 0.19
4,CCCCCCCCN=c1ccn(CCCCCCCCCCn2ccc(=NCCCCCCCC)cc2)cc1 [Octenidine Dihydrochloride],9.029 ± 0.063
5,CC1(C)S[C@@H]2[C@H](NC(=O)Cc3ccccc3)C(=O)N2[C@H]1C(=O)O [Penicillin G Sodium],12.6 ± 0.34
6,CC(C)[C@H]1CC[C@H](C(=O)N[C@H](Cc2ccccc2)C(=O)O)CC1 [Nateglinide],12.5 ± 0.12
7,Nc1ccc(S(=O)(=O)NC(=O)c2ccccc2)cc1 [Sulfabenzamide],12.5 ± 0.4
8,COc1ccc(C(=O)NCc2ccc(OCCN(C)C)cc2)cc1OC [Itopride hydrochloride],12.4 ± 0.13
9,COc1ccc(-c2nc3cc(C4=NNC(=O)CC4C)ccc3[nH]2)cc1 (configuration not stated) [Pimobendan],12.31 ± 0.12
10,CC(C)N1CCN(c2ccc(OCC3COC(Cn4cncn4)(c4ccc(Cl)cc4Cl)O3)cc2)CC1 (configuration not stated) [Terconazole],12.1 ± 0.043
11,COc1ccc2c(c1)c(CC(=O)O)c(C)n2C(=O)c1ccc(Cl)cc1 [Indomethacin],12.29 ± 0.12
12,N[C@@H](CCC(=O)O)C(=O)O [(S)-Glutamic acid],12.1 ± 0.22
13,CC1(C)S[C@@H]2[C@H](NC(=O)Cc3ccccc3)C(=O)N2[C@H]1C(=O)O [Benzylpenicillin potassium],12.1 ± 0.18
14,NC(=O)c1cnccn1 [Pyrazinamide],12.6 ± 0.23
15,Cc1nnc(NS(=O)(=O)c2ccc(N)cc2)s1 [Sulfamethizole],12.3 ± 0.23
16,CCC[C@@H]1C[C@@H](C(=O)N[C@@H]([C@H]2O[C@H](SC)[C@H](OP(=O)(O)O)[C@@H](O)[C@H]2O)[C@H](C)Cl)N(C)C1 [Clindamycin Phosphate],12 ± 0.22
17,CN[C@@H]1[C@H](O[C@H]2[C@H](O[C@H]3[C@H](O)[C@@H](O)[C@H](N=C(N)N)[C@@H](O)[C@@H]3N=C(N)N)O[C@@H](C)[C@]2(O)C=O)O[C@@H](CO)[C@H](O)[C@H]1O [Streptomycin sulfate],11.99 ± 0.031

row,Compound,mean cell size
1,O=c1[nH]cnc2c1ncn2[C@@H]1O[C@H](CO)[C@@H](O)[C@H]1O [Isoprinosine],12 ± 0.19
2,COC(=O)C1=C(C)NC(C)=C(C(=O)OC)C1c1ccccc1[N+](=O)[O-] [Nifedipine],12.5 ± 0.2
3,Nc1ccc(S(=O)(=O)c2ccc(N)cc2)cc1 [Dapson],12.5 ± 0.26
4,NC(CO)(CO)CO [Trometamol],12.2 ± 0.18
5,C[C@]1(COc2ccc(N3CCC(Oc4ccc(OC(F)(F)F)cc4)CC3)cc2)Cn2cc([N+](=O)[O-])nc2O1 [Delamanid],12.1 ± 0.19
6,CO[C@@H]1[C@@H](O[C@@H]2O[C@H](C)[C@@H](O[C@H]3C[C@@](C)(O)[C@@H](O)[C@H](C)O3)[C@H](N(C)C)[C@H]2O)[C@@H](CC=O)C[C@@H](C)[C@@H](O[C@H]2CC[C@H](N(C)C)[C@@H](C)O2)/C=C/C=C/C[C@@H](C)OC(=O)C[C@H]1OC(C)=O [Acetylspiramycin (ASPM)],12.3 ± 0.32
7,C[C@]12CC[C@@H]3c4ccc(OS(=O)(=O)O)cc4CC[C@H]3[C@@H]1CCC2=O [Estropipate],12.21 ± 0.12
8,COc1ccnc(C[S+]([O-])c2nc3cc(-n4cccc4)ccc3[nH]2)c1C (configuration not stated) [Ilaprazole sodium],12.7 ± 0.23
9,CN1C[C@@H]2C[C@H]1CN2c1cc2c(cc1F)c(=O)c(C(=O)O)cn2C1CC1 [Danofloxacin Mesylate],12.1 ± 0.25
10,c1ccc(-c2ccc(C(c3ccccc3)n3ccnc3)cc2)cc1 (configuration not stated) [Bifonazole],12.65 ± 0.082
11,CO/N=C(\C(=O)N[C@@H]1C(=O)N2C(C(=O)O)=CCS[C@H]12)c1csc(N)n1 [Ceftizoxime],12.47 ± 0.084
12,C#C[C@]1(O)CC[C@H]2[C@@H]3CCC4=Cc5oncc5C[C@]4(C)[C@H]3CC[C@@]21C [Danazol],12.2 ± 0.23
13,Nc1c(Br)cc(Br)cc1CN[C@H]1CC[C@H](O)CC1 [Ambroxol HCl],12.1 ± 0.17
14,CCOC(=O)c1ccc(N)cc1 [Benzocaine],12.5 ± 0.19
15,O=C1c2c(O)ccc(O)c2C(=O)c2c(NCCNCCO)ccc(NCCNCCO)c21 [Mitoxantrone 2HCl],12.9 ± 0.15
16,c1ccc2[nH]c(-c3cscn3)nc2c1 [Thiabendazole],12.3 ± 0.24
17,C[C@@H](O)[C@H]1C(=O)N2C(C(=O)[O-])=C(SC3Cn4cnc[n+]4C3)[C@H](C)[C@H]12 (some centres not stated) [Biapenem],12.11 ± 0.1

# Test system: Saccharomyces cerevisiae BY4741 SeMeCo community
# Assay: z-score of prototroph abundance vs DMSO median; higher = larger share of this subpopulation than in DMSO controls
# Conditions: 10 µM; 24 h; SM minimal medium; subpopulation (auxotrophy): Prototroph
# Summary of the method: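 Four plasmids, each restoring a single auxotrophy and encoding a distinct fluorescent protein, were carried by a Saccharomyces cerevisiae BY4741 community. After overnight growth to OD600 1.0 and dilution to 0.3, 70 µl per well was grown for 24 h in minimal SM medium on 384-well plates acoustically predosed with library drugs at 10 µM final. Following paraformaldehyde fixation, automated confocal microscopy was used, with single-auxotroph fluorescent strains defining thresholds and autofluorescence correction. Subpopulation abundance was then scored as a z-score against the vehicle-well median.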
row,Compound,z-score of prototroph abundance
1,O=C(NCCN1CCOCC1)c1ccc(Cl)cc1,0.89
2,C=C[C@]1(C)C[C@@H](OC(=O)CSC(C)(C)CNC(=O)[C@H](N)C(C)C)[C@]2(C)[C@H](C)CC[C@]3(CCC(=O)[C@H]32)[C@@H](C)[C@@H]1O [Valnemulin HCl],-0.65
3,CN1CCN(CCCN2c3ccccc3Sc3ccc(C(F)(F)F)cc32)CC1 [Trifluoperazine 2HCl],0.01
4,CCCCCCCCN=c1ccn(CCCCCCCCCCn2ccc(=NCCCCCCCC)cc2)cc1 [Octenidine Dihydrochloride],-16.1
5,CC(C)[C@H]1CC[C@H](C(=O)N[C@H](Cc2ccccc2)C(=O)O)CC1 [Nateglinide],-0.85
6,Nc1ccc(S(=O)(=O)NC(=O)c2ccccc2)cc1 [Sulfabenzamide],0.8
7,COc1ccc(C(=O)NCc2ccc(OCCN(C)C)cc2)cc1OC [Itopride hydrochloride],-0.3
8,COc1ccc(-c2nc3cc(C4=NNC(=O)CC4C)ccc3[nH]2)cc1 (configuration not stated) [Pimobendan],-0.89
9,COc1cc([C@@H]2c3cc4c(cc3[C@@H](O[C@@H]3O[C@@H]5CO[C@@H](c6cccs6)O[C@H]5[C@H](O)[C@H]3O)[C@H]3COC(=O)[C@H]23)OCO4)cc(OC)c1O [Teniposide],-1.62
10,COc1ccc2c(c1)c(CC(=O)O)c(C)n2C(=O)c1ccc(Cl)cc1 [Indomethacin],0.27
11,N[C@@H](CCC(=O)O)C(=O)O [(S)-Glutamic acid],0.18
12,CC1(C)S[C@@H]2[C@H](NC(=O)Cc3ccccc3)C(=O)N2[C@H]1C(=O)O [Benzylpenicillin potassium],-0.27
13,NC(=O)c1cnccn1 [Pyrazinamide],-0.04
14,Cc1nnc(NS(=O)(=O)c2ccc(N)cc2)s1 [Sulfamethizole],0.97
15,CCC[C@@H]1C[C@@H](C(=O)N[C@@H]([C@H]2O[C@H](SC)[C@H](OP(=O)(O)O)[C@@H](O)[C@H]2O)[C@H](C)Cl)N(C)C1 [Clindamycin Phosphate],-0.33
16,CN[C@@H]1[C@H](O[C@H]2[C@H](O[C@H]3[C@H](O)[C@@H](O)[C@H](N=C(N)N)[C@@H](O)[C@@H]3N=C(N)N)O[C@@H](C)[C@]2(O)C=O)O[C@@H](CO)[C@H](O)[C@H]1O [Streptomycin sulfate],0.05
17,C=C1c2cccc(O)c2C(O)=C2C(=O)[C@]3(O)C(O)=C(C(N)=O)C(=O)[C@@H](N(C)C)[C@@H]3[C@@H](O)[C@H]12 [Methacycline HCl],0.09

row,Compound,z-score of prototroph abundance
1,COC(=O)C1=C(C)NC(C)=C(C(=O)OC)C1c1ccccc1[N+](=O)[O-] [Nifedipine],-0.35
2,Nc1ccc(S(=O)(=O)c2ccc(N)cc2)cc1 [Dapson],-0.54
3,NC(CO)(CO)CO [Trometamol],-0.35
4,C[C@]1(COc2ccc(N3CCC(Oc4ccc(OC(F)(F)F)cc4)CC3)cc2)Cn2cc([N+](=O)[O-])nc2O1 [Delamanid],-0.2
5,Nc1nc(=O)[nH]cc1F [Flucytosine],-10.3
6,CO[C@@H]1[C@@H](O[C@@H]2O[C@H](C)[C@@H](O[C@H]3C[C@@](C)(O)[C@@H](O)[C@H](C)O3)[C@H](N(C)C)[C@H]2O)[C@@H](CC=O)C[C@@H](C)[C@@H](O[C@H]2CC[C@H](N(C)C)[C@@H](C)O2)/C=C/C=C/C[C@@H](C)OC(=O)C[C@H]1OC(C)=O [Acetylspiramycin (ASPM)],-0.27
7,C[C@]12CC[C@@H]3c4ccc(OS(=O)(=O)O)cc4CC[C@H]3[C@@H]1CCC2=O [Estropipate],0.59
8,CN1C[C@@H]2C[C@H]1CN2c1cc2c(cc1F)c(=O)c(C(=O)O)cn2C1CC1 [Danofloxacin Mesylate],0.27
9,c1ccc(-c2ccc(C(c3ccccc3)n3ccnc3)cc2)cc1 (configuration not stated) [Bifonazole],-0.9
10,CO/N=C(\C(=O)N[C@@H]1C(=O)N2C(C(=O)O)=CCS[C@H]12)c1csc(N)n1 [Ceftizoxime],0.78
11,CN(C)[C@@H]1C(=O)C(C(N)=O)=C(O)[C@@]2(O)C(=O)C3=C(O)c4c(O)ccc(Cl)c4[C@@H](O)[C@H]3C[C@@H]12 [Demeclocycline HCl],0.9
12,Nc1c(Br)cc(Br)cc1CN[C@H]1CC[C@H](O)CC1 [Ambroxol HCl],1.21
13,CCOC(=O)c1ccc(N)cc1 [Benzocaine],0.6
14,O=C1c2c(O)ccc(O)c2C(=O)c2c(NCCNCCO)ccc(NCCNCCO)c21 [Mitoxantrone 2HCl],-2.59
15,c1ccc2[nH]c(-c3cscn3)nc2c1 [Thiabendazole],0.41
16,C[C@@H](O)[C@H]1C(=O)N2C(C(=O)[O-])=C(SC3Cn4cnc[n+]4C3)[C@H](C)[C@H]12 (some centres not stated) [Biapenem],0.75
